Source: PubChem BioAssay (NCATS)
Records with an inconclusive call do not appear. Calls of active or inactive are those of the source. Unless noted, calls follow the shape of the dose curve; as a rule, active = well fitted curve in the direction sought with a large enough effect; inconclusive = small, poorly fitted or top-dose-only effect, or another doubt; inactive = no such curve, though single readings can be large; an effect the other way counts as inactive or inconclusive.

Key:
[1] = Cytotoxicity counterscreen for NFkB agonists and antagonists (AID 624476);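 also: cells exposed to compound for 48 hours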; also: potency is read from the fitted curve at half-maximal effect
[2] = qHTS Assay for Identification of Small Molecule Antagonists for NFkB Signaling Pathway. (AID 624479; calls by dose curve;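 also: pathway stimulated with TNF alpha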; also: potency is read from the fitted curve at half-maximal effect)
[3] = Cell Proliferation Assay against the TMD8 Cell Line (AID 651645); conditions: TMD8 DLBCL cell line proliferation/viability; at 46.1 µM (top of the series);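 also: cells exposed to compound for 48 h before reading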
How it was run: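 Viability by CellTiter-Glo after 48 h compound exposure of 500 log-phase TMD8 cells per well (RPMI, 5% FBS). Percent activity scaled between DMSO (100%) and 9.2 uM final bortezomib (0%).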

[4] = Cell Proliferation Assay against the HBL1 Cell Line (AID 651646); conditions: HBL1 DLBCL cells; at 46.1 µM (top of the series);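 also: cells exposed to compound for 48 h before reading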
How it was run: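 After a 48 h incubation of 500 HBL1 cells/well in phenol red-free RPMI plus 5% FBS, relative luciferase units from CellTiter-Glo gave percent activity against DMSO and 9.2 uM bortezomib (final) controls.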

[5] = Cell Proliferation Assay against the TMD8 Cell Line (Caspase readout at 8 hrs) (AID 651713); also: potency is read from the fitted curve at half-maximal effect
How it was run: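 Luminescent caspase 3/7 assay; TMD8 cells, 8 h treatment at 37C, 5% CO2. Normalisation: DMSO 0%, 9.2 uM bortezomib 100%.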

[6] = molecular target: Tyrosine-protein kinase Yes (Homo sapiens) (UniProt P07947); experiment: qHTS for small molecule inhibitors of Yes1 kinase: Primary Screen (AID 686947); also: nearly all actives have a fitted effect of over 60% in size; also: potency is read from the fitted curve at half-maximal effect
Tyrosine-protein kinase Yes (Homo sapiens), sequence (P07947 whole entry, looked up): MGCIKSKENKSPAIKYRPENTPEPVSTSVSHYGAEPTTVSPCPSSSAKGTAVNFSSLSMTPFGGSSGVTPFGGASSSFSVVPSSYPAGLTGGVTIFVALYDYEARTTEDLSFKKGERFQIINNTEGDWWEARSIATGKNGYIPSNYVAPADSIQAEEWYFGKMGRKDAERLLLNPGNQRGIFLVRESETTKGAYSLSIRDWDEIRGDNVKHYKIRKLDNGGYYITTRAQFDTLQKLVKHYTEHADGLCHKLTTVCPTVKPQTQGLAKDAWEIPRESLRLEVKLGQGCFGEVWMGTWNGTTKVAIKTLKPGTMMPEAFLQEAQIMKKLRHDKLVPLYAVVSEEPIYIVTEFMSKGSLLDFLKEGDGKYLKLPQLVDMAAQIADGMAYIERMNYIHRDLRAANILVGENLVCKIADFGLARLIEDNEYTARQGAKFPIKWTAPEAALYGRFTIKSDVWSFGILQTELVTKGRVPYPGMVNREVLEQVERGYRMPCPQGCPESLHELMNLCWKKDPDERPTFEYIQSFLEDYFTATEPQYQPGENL
How it was run: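 In this qHTS format, inhibition is expressed relative to DMSO controls with enzyme (maximum) and without enzyme (minimum). The 60 min room-temperature reaction uses 0.1 mM ATP, with ADP detected by luminescence.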

[7] = qHTS for small molecule inhibitors of Yes1 kinase: Counter Assay (AID 686950);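 also: no kinase present so only ADP-Glo detection of a fixed ADP amount is tested; luminescence from ADP-Glo reporting ADP in a fixed ATP and ADP mixture; 0% = DMSO wells with ATP plus ADP and -100% = ATP-only wells without ADP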
How it was run: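 Measuring interference with ADP-Glo, the assay ran 60 min at room temperature on an ATP/ADP mix lacking enzyme. Values were normalized to ATP-plus-ADP (maximum) and ATP-only (minimum) DMSO controls.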

[8] = Cell Proliferation Assay against the TMD8 Cell Line (Caspase readout at 16 hrs) (AID 651712); also: potency is read from the fitted curve at half-maximal effect
How it was run: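 16 h, 37 °C, TMD8 (500 cells/well), RPMI/5% FBS no phenol red; Caspase-Glo 3/7, 15 min RT, luminescence; %act: DMSO 0, bortezomib 9.2 uM final 100.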

[9] = qHTS Assay for Identification of Small Molecule Agonists for NFkB Signaling Pathway. (AID 624478);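 also: compounds tested together with TNF alpha at its EC50 of 10 pM; 0% is about no effect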
How it was run: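 Assay medium contained 0.5% FBS and 10 mM HEPES pH 7.3. Compounds were added together with TNF alpha (10 pM final), incubated 5 h at 37 C, and the beta-lactamase signal was measured fluorometrically.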

SMILES	Potency [1]	Potency [2]	viability (% of control) [3]	viability, percent of control [4]	Potency [5]	Potency [6]	outcome [7]	Potency [8]	outcome [9]
CC(C)(O)CCc1ccc(OCc2cc(-c3cccc(OC(F)F)c3)c3ncccc3c2)cc1	inactive	23.7 µM (active)	60.9%	7.17%	inactive	inactive	inactive		
O=C(NCCS(=O)(=O)c1ccc(C(F)(F)F)cn1)c1ccc(Cl)cc1	inactive	inactive	96.1%	92%	inactive	inactive	inactive	inactive	
CN1CC[C@@H](c2c(O)cc(O)c3c(=O)cc(-c4ccccc4Cl)oc23)[C@@H](O)C1	0.132 µM (active)	0.0149 µM (active)	-0.0054%	41.8%	0.0743 µM (active)	34.5 µM (active)	inactive		
COc1cc2ncnc(Nc3ccc(F)c(Cl)c3)c2cc1NC(=O)C=CCN1CCCCC1	20.9 µM (active)	16.8 µM (active)	-0.755%	0.0432%	23.5 µM (active)	0.194 µM (active)	inactive		
C[C@]1(CO)CN(c2cc(C(=O)Nc3ccc4c(c3)-c3c(c(C(N)=O)nn3-c3ccc(F)cc3)CC4)c(Cl)cn2)C[C@@]1(C)CO	inactive	5.95 µM (active)	18.6%	23.3%	16.6 µM (active)	inactive	inactive	14.8 µM (active)	
C[C@@H](Oc1cc(-c2cnn(C3CCNCC3)c2)cnc1N)c1c(Cl)ccc(F)c1Cl	inactive			-0.628%	26.4 µM (active)		inactive		inactive
COc1ccc(C=Cc2cc(OC)c(OC)c(OC)c2)cc1O	inactive	inactive	0.872%	20.5%		inactive	inactive		
CC1(C)CCC(c2ccc(Cl)cc2)=C(CN2CCN(c3ccc(C(=O)NS(=O)(=O)c4ccc(N[C@H](CCN5CCOCC5)CSc5ccccc5)c(S(=O)(=O)C(F)(F)F)c4)cc3)CC2)C1	4.18 µM (active)	14.9 µM (active)	1.35%	3.35%	29.6 µM (active)	30.7 µM (active)	inactive		
C=CC(=O)Nc1cc2c(Nc3ccc(F)c(Cl)c3)ncnc2cc1C#CC(C)(C)N1CCN(C)CC1	7.43 µM (active)	4.73 µM (active)	-0.868%	0.0807%	5.26 µM (active)	0.0972 µM (active)	inactive		
COc1cc(OC2CCN(C)CC2)ccc1Nc1ncc2c(n1)n(C1CCCC1)c(=O)n2C	inactive		56.7%	38.2%	10.5 µM (active)		inactive		inactive
NC(=O)c1c(OCc2c(F)cc(Br)cc2F)nsc1NC(=O)NCCCCN1CCCC1	inactive			4.14%		0.0019 µM (active)	inactive		inactive
COC(=O)[C@]12CCC(C)(C)C[C@@H]1[C@@H]1C(=O)C=C3[C@@]4(C)C=C(C#N)C(=O)C(C)(C)[C@@H]4CC[C@@]3(C)[C@]1(C)CC2	1.32 µM (active)	0.595 µM (active)							
Cc1ccc(-c2ncn(-c3ccc(Nc4nccc(-c5cccc(N6CCOCC6)c5)n4)cc3)n2)cn1	0.935 µM (active)	0.237 µM (active)	0.9%	0.21%		12.2 µM (active)	inactive	0.0105 µM (active)	
CCN1CCN(CC(=O)Nc2ccc(-c3cccc4c(=O)cc(N5CCOCC5)oc34)c3sc4ccccc4c23)CC1	5.9 µM (active)	13.3 µM (active)	0.621%	0.638%	20.9 µM (active)	inactive	inactive		
Nc1nccc(Oc2ccc(NC(=O)c3c[nH]cc(-c4ccc(F)cc4)c3=O)cc2F)c1Cl	18.7 µM (active)	5.95 µM (active)	4.79%	14.4%	inactive	48.7 µM (active)	inactive		
Nc1cc(C(F)(F)F)c(-c2cc(N3CCOCC3)nc(N3CCOCC3)n2)cn1	0.935 µM (active)	inactive	3.22%	16.8%	20.9 µM (active)	inactive	inactive		
CN1CCN(c2ccc3nc(-c4c(N)c5c(F)cccc5[nH]c4=O)[nH]c3c2)CC1	16.6 µM (active)	0.421 µM (active)	-0.299%	0.538%	18.7 µM (active)		inactive		
CC1(C)OC2=C(C(=O)c3ccccc3C2=O)[C@H](NCc2ccccc2)[C@H]1O	5.26 µM (active)	3.75 µM (active)	5.62%	6.45%		inactive	inactive	inactive	

SMILES	Potency [1]	Potency [2]	viability (% of control) [3]	viability, percent of control [4]	Potency [5]	Potency [6]	outcome [7]	Potency [8]	outcome [9]
Cc1nc2cnc3ccc(C#Cc4cccnc4)cc3c2n1-c1ccc(C(C)(C)C#N)cc1	inactive		0.22%	0.379%	26.4 µM (active)		inactive		inactive
COC(=O)c1ccc2c(C(=Nc3ccc(N(C)C(=O)CN4CCN(C)CC4)cc3)c3ccccc3)c(O)[nH]c2c1	23.5 µM (active)			2.34%	26.4 µM (active)		inactive		inactive
O=C(O)[C@H](Cc1c[nH]c2ccccc12)N1C(=O)c2ccccc2C1=O	inactive	inactive	104%	130%	inactive	inactive	inactive		
CC(C)CC(=O)Nc1n[nH]c2c1CN(C(=O)C1CCN(C)CC1)C2(C)C	2.35 µM (active)	0.266 µM (active)	4.73%	49.6%	2.35 µM (active)	12.2 µM (active)	inactive		
C[C@@]12O[C@@H](C[C@]1(O)CO)n1c3ccccc3c3c4c(c5c6ccccc6n2c5c31)CNC4=O	3.32 µM (active)		1.51%	3.21%			inactive		inactive
CC(=O)SC[C@@H](C)C(=O)N1CCC[C@H]1C(=O)N[C@@H](Cc1ccccc1)C(=O)O		8.41 µM (active)	104%	97.5%	inactive	inactive	inactive		inactive
CC1=C(CO)C(=O)O[C@@H]([C@@H](C)[C@H]2CC[C@H]3[C@@H]4C[C@H]5O[C@]56[C@@H](O)C=CC(=O)[C@]6(C)[C@@H]4CC[C@]23C)C1	3.32 µM (active)	1.49 µM (active)		1.69%	inactive	inactive	inactive	inactive	
COc1cc2nccc(Oc3ccc(NC(=O)C4(C(=O)Nc5ccc(F)cc5)CC4)cc3)c2cc1OC		16.8 µM (active)	18.7%	3.78%		1.09 µM (active)	inactive		inactive
Nc1nc(-c2nn(Cc3ccccc3F)c3ncccc23)nc(N)c1N1CCOCC1	inactive	inactive			inactive	inactive	inactive		
Clc1ccc2ncc(-c3cccc(NC4CNC4)n3)n2c1		6.68 µM (active)	1.46%	34.2%		0.274 µM (active)	inactive		inactive
Cc1[nH]c2ccccc2c1CCNCc1ccc(C=CC(=O)NO)cc1	0.332 µM (active)			-0.0299%		13.7 µM (active)	inactive		
Nc1ccc(C(=O)c2cc3c(ccc4ccccc43)[nH]2)cc1		14.9 µM (active)	28.2%	14.4%	inactive	30.7 µM (active)	inactive	26.4 µM (active)	inactive
O=C(Nc1cc(C(F)(F)F)cc(C(F)(F)F)c1)c1cc(Cl)ccc1O	0.235 µM (active)			12.7%		inactive	inactive		
O=C(O)c1ccc2cc(-c3ccc(O)c(C45CC6CC(CC(C6)C4)C5)c3)ccc2c1	0.118 µM (active)	14.9 µM (active)		1.91%		inactive	inactive		
O=C(O)c1ccc2c(c1)nc(Nc1cccc(Cl)c1)c1ccncc12		0.298 µM (active)		32.2%	inactive	0.487 µM (active)	inactive		inactive
CC(C)(C)c1cc(NC(=O)Nc2ccc(-c3cn4c(n3)sc3cc(OCCN5CCOCC5)ccc34)cc2)no1		13.3 µM (active)	41.9%	30.7%	inactive	inactive	inactive	inactive	inactive
C[C@@H](Oc1cc(-n2cnc3ccc(CN4CCN(C)CC4)cc32)sc1C(N)=O)c1ccccc1C(F)(F)F		inactive	2.56%	3.16%	23.5 µM (active)		inactive		inactive
C=CC(=O)Nc1cccc(Oc2nc(Nc3ccc(N4CCN(C)CC4)cc3OC)ncc2Cl)c1		inactive	0.697%	2.13%	7.43 µM (active)	4.87 µM (active)	inactive		inactive
